Each structure is given as a SMILES string. The panel holds about 83,000 compounds, 20% with a hit somewhere; the sample as a whole holds those more often.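 A percent growth of 40 corresponds to 60% growth inhibition; 0 means no net growth; -100 means all cells died. Active threshold: below 10.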 Values without a mark were called inactive. Activity calls are given as the source filed them.

In the experiment the test system is KM12 colon. The experiment can be described thus: NCI-60 one-dose screen, 48 h (100 = growth as untreated, 0 = no growth, -100 = all killed). The note with it: 10 µM unless noted.
For `CCN1C(=O)N(CC)C2SC(N/N=C/c3cccs3)=NC21` (configuration not stated), the growth is 6.21% (active).
The result for `O=C1NC(=O)/C(=C/c2ccc(OCc3cc4ccccc4nc3Cl)cc2)S1` reads 100%.
As for `O=C(NNc1nc2cc(F)c(F)cc2n2cccc12)c1ccncn1`, the figure is 21.4%.
The result for `C#C[C@]1(O)CC[C@H]2[C@@H]3CC=C4c5sc(Nc6nc(C)cc(OC)n6)nc5CC[C@]4(C)[C@H]3CC[C@@]21C` reads 46.1%; that for `CCNC(=O)Oc1ccc(/C(=C(/C)c2ccc(Cl)cc2)c2ccc(OCCN3CCCC3)cc2)cc1`, 95.5%; that for `O=C(NNc1nc2cc(F)c(F)cc2n2cccc12)c1cccnn1`, 24.3%.
In the case of `O=C(O)CNS(=O)(=O)c1ccc(Oc2ccc(S(=O)(=O)NCC(=O)O)cc2)cc1`, the growth was 98.4%.
As for `Cc1cc(NS(=O)(=O)c2ccc(-c3cnc(C4CC4)o3)cc2)ccc1I`, the figure is 27.4%; as for `COc1ccc(C(=O)c2c(N)c(C#N)cn2-c2cccc(OC)c2)cc1`, 23.7%; as for `COc1ccc(CCN2C(=O)CSC2=S)cc1OC`, 16.6%.
With `Cc1ccc(/C=C/CC(=O)Nc2ccc(C(=O)Nc3ccc(F)cc3N)cc2)cn1`, the growth was 75.2%.
The result for `O=C(NNc1nc2cc(F)cc(F)c2n2cccc12)c1ccncn1` reads 21.6%.
As to `C[C@H]1[C@H](C)CC[C@]2(COC(=O)c3cccnc3)CC[C@]3(C)C(=CC[C@@H]4[C@@]5(C)CCCNC(C)(C)[C@@H]5CC[C@]43C)[C@H]12`, the growth is 68.9%.
The result for `Fc1ccccc1/C=C(/C1=NCCN1)n1cnc2ccccc21` reads 96.5%; that for `COc1ccc(CN2C(=O)/C(=C/c3nc(CO)cs3)SC2=S)cc1`, 9.43% (active).
As for `O=C(Nc1cc(F)cc2cccnc12)c1cnc(N2CCOCC2)cn1`, the figure is 99.1%; as for `CC1OC(O[C@@H]2[C@H](O)C(CO)OC(O[C@H]3COC(O[C@H]4CC[C@]5(C)[C@H]6CC[C@]78OC[C@@]9(CCC(C)(C)C[C@H]97)[C@H](O)C[C@@]8(C)[C@]6(C)CC[C@H]5C4(C)C)[C@@H](OC4OC(CO)[C@@H](O)[C@@H](O)[C@@H]4O)[C@@H]3O)[C@H]2OC2OC[C@@H](O)[C@@H](O)[C@@H]2O)[C@@H](O)[C@@H](O)[C@H]1O` (some centres not stated), -51.9% (active).
As for `C#C[C@]1(O)CC[C@H]2[C@@H]3CC=C4c5sc(Nc6cccc(Cl)n6)nc5CC[C@]4(C)[C@H]3CC[C@@]21C`, the figure is -10.8% (active); as for `Cc1ccc(/C=C/CC(=O)Nc2ccc(C(=O)Nc3ccc(F)cc3N)nc2)cn1`, 49.5%.
On to `O=C1[C@@H]2Cc3c([nH]c4ccccc34)[C@H](c3c(Cl)cccc3Cl)N2C(=O)CN1C1CCN(Cc2ccccc2)CC1`, for which the growth is 30.2%.
The result for `C#CCOc1ccc(C(Nc2ccc(OC)cc2)c2nnnn2C2CCCCC2)cc1` (configuration not stated) reads 102%; that for `COc1cc(C(=O)c2cc(C(C)=O)c3c4ccccc4ccn23)cc(OC)c1OC`, 43.9%; that for `Cc1[nH]nc2ccc(-c3nc4cnc(N5CCN(C)CC5)cn4c3Nc3ccc(F)cc3Br)cc12`, 59.3%.
As for `O=C(Nc1cccc(Cl)c1)Nc1nc2ccc(-c3cccc4ccccc34)cc2s1`, the figure is 23%; as for `Cc1cc(C(=O)Nc2ccc(SC#N)cc2)c(C)o1`, 89%.
On to `O=C(NNc1nc2cc(F)c(F)cc2n2cccc12)c1ncccn1`, for which the growth is 25.6%.
As for `CN1CCN(c2ccc(NC(=O)Nc3ccc4c(ccn4-c4cccc(C(N)=O)n4)c3)cc2C(F)(F)F)CC1`, the figure is 22%; as for `O=C(Nc1ccc(Cl)cc1)Nc1nc2ccc([N+](=O)[O-])cc2s1`, -13.2% (active); as for `NC(=O)c1c(NC(=O)c2cccc(OC(F)(F)F)c2)sc2c1CCC(=O)C2`, 31.4%.
The result for `O=C(/C=C1\C=CN(CCCCO)c2ccccc21)n1ccc2ccccc21` reads 100%; that for `O=C1c2c(c3c4cccnc4[nH]c3c3ccc4ccccc4c23)C(=O)N1CCN1CCNCC1`, 73.6%; that for `O=C(Nc1ccccc1)Nc1nc2ccc([N+](=O)[O-])cc2s1`, 3.66% (active).
Turning to `Cc1cc(Cl)cc(NS(=O)(=O)c2ccc(-c3cnc(C4CC4)o3)cc2)c1`, the growth is 15.4%.
As for `CCOC(=O)C1=C(C)Nc2nc3ccccc3n2C1c1cccc(Br)c1` (configuration not stated), the growth is 65.6%.
Take `CCOC(=O)c1nn(-c2ccc(C)cc2)c(=O)c2c(N)c(C#N)c(-c3ccc(OC)cc3)cc12`: the growth is 95.5%.
As for `Cc1ccc(NC(=O)c2cccc(CN3CCN(C)CC3)c2)cc1Oc1ccc(-c2[nH]nc3ncnc(N)c23)cc1`, the figure is 37.4%; as for `CC(C)(C)OC(=O)N1CCN(S(=O)(=O)/N=C2\NC(=O)NC2=C(Cl)Cl)CC1`, 107%.
